Experimental data taken from PubChem BioAssay AID652053 (Broad Institute, 2013).
Out of some 1,300 compounds screened, about 930 (72%) were called active.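 How the source made its calls: active means fitted curve reaches 40% activation signal increase at or below the top valid tested concentration in every replicate test; inconclusive means replicate tests disagree in their calls; inactive means all replicate tests inactive, including effects opposite the expected signal rise.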 The set was probably picked from earlier hits. A selection follows. Potency and affinity values are given separately.

test: suppression of miR-122 activity, Renilla luciferase sensor – cell-based, Huh7 psiCHECK-miR122, cherry-pick, dose response (AID 652053); conditions: Huh7 psiCHECK-miR122 Renilla luciferase reporter, 48 h; series mostly up to 35 µM

outcome, inactive:
CCOC(=O)N1CCN(c2ncnc3c2oc2nc(C(C)C)c4c(c23)CCC4)CC1
CC(=O)Nc1ccc2nc(CN3CCC(CO)(CCc4ccccc4)CC3)ccc2c1
COc1ccc(N(Cc2ccccc2)S(=O)(=O)c2cccc(C(=O)NC3=NCCS3)c2)cc1
CCOC(=O)c1[nH]c(C)c(C(=O)Nc2ccccc2C)c1C
Cc1ccc(N2CC(C(=O)Nc3nccs3)CC2=O)cc1Cl (stereo not drawn)
c1csc(CNc2ncnc3ccc(-c4ccc5c(c4)OCO5)cc23)c1
CCC(=O)N(C)C[C@@H]1[C@@H](c2ccc(C3=CCCC3)cc2)[C@H](CO)N1C(=O)CC
N#Cc1ccc(CSc2nnc(-c3cccnc3)o2)cc1
COCCOC(=O)c1c(C)oc2ccc(NS(=O)(=O)c3ccc(C)cc3)cc12
Cc1ccc(S(=O)(=O)NC(C)(C)CSc2nnc(Nc3ccccc3)s2)cc1
CCc1noc(C)c1C(=O)OCC(=O)c1ccc(NC(C)=O)cc1F
COc1ccccc1N1CCN(C(=O)CSc2nnc(NC(=O)C3CCC3)s2)CC1
O=C(c1ccccc1F)N1C[C@H]2[C@@H](c3ccccc31)[C@@H](CO)N2CC1CCCCC1
CCCNC(=O)N1C[C@H]2[C@@H](c3ccccc31)[C@@H](CO)N2Cc1ccc(F)cc1
COc1cc(OC)cc(C(=O)N[C@H](C(=O)Nc2nc3ccccc3[nH]2)C(C)C)c1
O=C1N=C(N2CCc3ccccc3C2)S/C1=C\c1cccc(O)c1
COc1ccc(C(=O)Nc2ccccc2C(=O)N/N=C/c2ccccc2OC)cc1
Cc1ncc([N+](=O)[O-])n1CC(=O)Nc1ccc2c(c1)OCO2
CCc1ccc(-c2cc(C(=O)NCc3ccccn3)c3ccccc3n2)cc1
N/C(Cc1cccc2ccccc12)=N\OC(=O)c1ccc2c(c1)OCO2
CCOc1ccc(N2C(=O)c3cccnc3C2Nc2ccc(F)cc2)cc1 (stereo not drawn)
O=C(Nc1ccc2c(c1)OCCO2)C1CCN(S(=O)(=O)c2ccccc2)CC1
CCCC(=O)Nc1nc2ccc(NC(=O)c3c(F)c(F)c(OC)c(F)c3F)cc2s1
Cc1ccc(S(=O)(=O)N(C)C[C@@H]2Oc3ccc(NC(=O)Nc4ccc5c(c4)OCO5)cc3CC(=O)N([C@@H](C)CO)C[C@@H]2C)cc1
O=C(NC(=S)NCc1ccc2c(c1)OCO2)c1ccccc1
Cc1cc(C)cc(N(CC(=O)N2CCC(C)CC2)S(=O)(=O)c2ccccc2)c1
CC1CCN(S(=O)(=O)N2CCC(C(=O)NCCc3ccccc3)CC2)CC1
Fc1ccc(CSc2nnc(-c3cccnc3)o2)cc1
CC(C)CC#Cc1ccc2c(c1)O[C@@H](CN(C)C(=O)C1CCC1)[C@@H](C)CN([C@H](C)CO)S2(=O)=O
C[C@H](CO)N1C[C@H](C)[C@H](CN(C)C(=O)Nc2cccc3ccccc23)Oc2ccc(N(C)C)cc2CC1=O
C[C@H](CO)N1C[C@H](C)[C@@H](CN(C)S(C)(=O)=O)Oc2cc(C#Cc3ccccc3)ccc2S1(=O)=O
COC(=O)CCCCCC(CCC(=O)OC)NC(C)=O (stereo not drawn)
COC(=O)C[C@H]1CC[C@@H]2[C@@H](COc3ccc(NS(=O)(=O)c4ccc(C)cc4)cc3C(=O)N2C)O1
COC(=O)C[C@H]1CC[C@H]2[C@H](COc3ccc(NS(=O)(=O)c4ccc(C)cc4)cc3C(=O)N2C)O1
CC(C)NC(=O)COC(=O)c1ccc(NS(=O)(=O)c2ccc3c(c2)OCCO3)cc1
COC(=O)C[C@@H]1CC[C@H]2[C@H](COc3ccc(NS(=O)(=O)c4ccc(C)cc4)cc3C(=O)N2C)O1
COC(=O)C[C@@H]1CC[C@@H]2[C@@H](COc3ccc(NS(=O)(=O)c4ccc(C)cc4)cc3C(=O)N2C)O1
CN(C)S(=O)(=O)NC(c1ccccc1)c1ccccc1
O=C(COC(=O)c1cccc(NS(=O)(=O)/C=C/c2ccccc2)c1)Nc1ccccc1OC(F)F
Cc1noc(C)c1S(=O)(=O)N(C)C[C@@H]1Oc2c(NC(=O)C3CCCCC3)cccc2C(=O)N([C@H](C)CO)C[C@@H]1C
C[C@H](CO)N1C[C@H](C)[C@@H](CN(C)S(=O)(=O)c2cccs2)Oc2c(NC(=O)C3CCOCC3)cccc2C1=O
COCC(=O)N1[C@H](CO)[C@H](c2ccccc2)[C@@H]1CNC(=O)c1ccccn1
COCC(=O)NC[C@H]1N[C@H](CO)[C@@H]1c1ccc(C2=CCCCC2)cc1
O=C(COC(=O)c1c2c(nc3ccccc13)CCN(Cc1ccccc1)C2)Nc1c(F)cccc1F
O=C(O/N=C1\CCS(=O)(=O)c2sccc21)c1ccccc1
CCCCNC(=O)CN1C(=O)NC2(CCOc3ccccc32)C1=O (stereo not drawn)
O=C(Nc1ccccc1F)N1C[C@@H]2[C@H](c3ccccc31)[C@@H](CO)N2C(=O)C1CCCC1
CCC(=O)N1[C@H](CO)[C@@H]2c3ccccc3N(C(=O)c3ccccc3F)C[C@@H]21
O=C(NC[C@@H]1[C@H](c2ccccc2)[C@@H](CO)N1C(=O)C1CC1)NC1CCCC1
O=C(c1ccccc1F)N1C[C@H]2[C@@H](c3ccccc31)[C@@H](CO)N2C(=O)C1CCCC1
O=C1CCCS(=O)(=O)c2ccccc21
Cc1ccc2nc(C)c(C)nc2c1N
CNC(=O)[C@@]1(C)C=C[C@@H](Cc2ccccc2)N1C(=O)OC
O=C(Cc1cccs1)Nc1ccc(S(=O)(=O)N2CCCCC2)cc1
Cc1ccc(S(=O)(=O)Nc2ccc3c(c2)CC(=O)N([C@@H](C)CO)C[C@H](C)[C@@H](CN(C)Cc2ccc(C(=O)Nc4ccccc4N)cc2)O3)cc1
Cc1ccc(S(=O)(=O)Nc2ccc3c(c2)CC(=O)N([C@H](C)CO)C[C@H](C)[C@@H](CN(C)Cc2ccc(C(=O)Nc4ccccc4N)cc2)O3)cc1
Cc1ccc(S(=O)(=O)Nc2ccc3c(c2)CC(=O)N([C@@H](C)CO)C[C@@H](C)[C@@H](CN(C)Cc2ccc(C(=O)Nc4ccccc4N)cc2)O3)cc1
Cc1ccc(S(=O)(=O)Nc2ccc3c(c2)CC(=O)N([C@H](C)CO)C[C@@H](C)[C@@H](CN(C)Cc2ccc(C(=O)Nc4ccccc4N)cc2)O3)cc1
